Results reported in PubChem BioAssay (NCATS).
Records with an inconclusive call do not appear. Unmarked numbers belong to inactive results. Calls follow the shape of the dose curve; as a rule, active = well fitted curve in the direction sought with a large enough effect; inconclusive = small, poorly fitted or top-dose-only effect, or another doubt; inactive = no such curve, though single readings can be large or run the other way.

biological target: phosphoglycerate mutase (Leishmania major) (UniProt Q4Q090); assay: qHTS Validation Assay to Find Inhibitors of Phosphoglycerate Mutase (AID 504548); details: biochemical enzyme activity; Potency: inhibition qHTS; series mostly up to 57.5 µM; activity change, negative = inhibition: at the top concentration
Sequence (Q4Q090 1-553): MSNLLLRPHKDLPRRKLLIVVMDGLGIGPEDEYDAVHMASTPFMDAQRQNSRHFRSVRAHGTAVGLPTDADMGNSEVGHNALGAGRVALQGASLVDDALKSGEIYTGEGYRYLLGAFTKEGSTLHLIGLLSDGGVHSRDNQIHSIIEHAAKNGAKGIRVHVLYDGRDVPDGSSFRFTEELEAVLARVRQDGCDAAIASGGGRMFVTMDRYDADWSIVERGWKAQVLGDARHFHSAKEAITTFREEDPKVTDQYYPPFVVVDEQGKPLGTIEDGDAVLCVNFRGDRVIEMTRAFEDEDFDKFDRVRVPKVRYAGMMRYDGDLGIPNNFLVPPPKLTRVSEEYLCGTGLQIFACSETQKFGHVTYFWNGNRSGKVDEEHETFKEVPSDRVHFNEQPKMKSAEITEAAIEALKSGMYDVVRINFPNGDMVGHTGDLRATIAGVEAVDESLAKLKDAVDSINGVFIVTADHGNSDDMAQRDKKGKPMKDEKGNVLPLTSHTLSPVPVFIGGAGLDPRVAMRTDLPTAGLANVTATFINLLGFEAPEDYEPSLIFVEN
From the text: NIH Molecular Libraries Probe Production Network [MLPCN]
NIH Chemical Genomics Center [NCGC]
PI Name: Malcolm Walkinshaw, University of Edinburgh
Several species of the Trypanosomatidae family of parasitic protozoans cause a spectrum of diseases throughout the tropical and subtropical world. Sleeping sickness, caused by two subspecies of Trypanosoma brucei, is endemic to areas of sub-Saharan Africa, while Chagas disease, a manifestation of Trypanosoma cruzi infection, is prevalent throughout Central and South America. In addition, many species of Leishmania are responsible for a range of cutaneous and visceral diseases, causing ulcers, destructive lesions and kalaazar, a lethal infection of the viscera. Collectively, these organisms infect 30 million people worldwide (~500 million live in endemic areas), and account for ~130,000 deaths annually. Given their debilitating and prevalent nature, trypanosomatid parasites impose a heavy medical, economic and social burden on entire populations, primarily in the developing world. The problem is further exacerbated by the fact that existing treatments have progressed little in the past 50 years, and current drugs show high toxicity and poor efficacy.
Blood-stream stages of T. brucei are entirely dependent on glycolysis as a source of ATP, and the tricarboxylic acid cycle and oxidative phosphorylation are both repressed. Glycolysis in axenically cultured T. cruzi, representing the intracellular pathogenic stage, is also essential for these parasites. […] Previous studies have shown that the glycolytic enzyme, phosphoglycerate mutase (PGAM), is a viable target for drugs to kill these parasites. […] Furthermore, the cobalt centers present within PGAM are only found in trypanosomatid and plant PGAMs, and are known to be required for activity, thereby providing an additional target. Moreover, trypanosomatid PGAMs are completely different from the enzyme that performs the same function in humans: the parasite and host enzymes share no structural or even mechanistic features; specificity is therefore unlikely to be an issue.
NCGC Assay Protocol Summary:
Briefly, 3ul of substrate buffer (all columns) are dispensed into Greiner white solid bottom 1536-well assay plates. Compounds are then transferred via Kalypsys pin tool equipped with 1536-pin array (10nl slotted pins, V&P Scientific, San Diego, CA). Following addition of compound, 1ul of Lm PGAM (1.25nM final concentration, columns […]) is added to initiate the reaction; columns 3-4 receive only TEA buffer as negative controls. The plates are then incubated at room temperature for 45 minutes. Kinase-GloPlus reagent is added (2ul) and plates incubated for 10 minutes, before being transferred to a ViewLux high-throughput CCD imager (PerkinElmer) wherein single end-point measurements of luminescence are acquired using a clear filter. All reagents are diluted in an assay buffer consisting of 100 mM TEA (pH 7.6), 5 mM MgCl2 and 0.01% Tween-20.
% is scaled to controls: 0 for no effect and ±100 for the full control effect.

SMILES | activity change, negative = inhibition [%]
N[C@H](C(=O)O)[C@H](O)C(=O)O | -3.61
O=C(O)c1ccccc1Nc1ccccc1 | -1.57
[N-]=[N+]=Nc1ccc(C(=O)CSC[C@H](NC(=O)CC[C@H](N)C(=O)O)C(=O)NCC(=O)O)cc1 | -3.28
CNc1cc(NS(=O)(=O)c2ccc(N)cc2)nc(NC)n1 | 0.768
O=c1cc(-c2ccccc2F)[nH]c2cc3c(cc12)OCO3 | 1.13
Cc1nc(N=Nc2ccc(C(=O)O)cc2)c(COP(=O)(O)O)c(C=O)c1O | 0.209
C=C(C)C1CC=C(C(=O)O)CC1 (stereo not given) | -1.86
NC1(C(=O)O)CCc2cc(C(=O)O)ccc21 (stereo not given) | 1.76
C[C@@H](NCCc1ccc(O)cc1)[C@@H](O)c1ccc(O)cc1 | -13.1
CCCCCCCCCCCCCCC[C@H](O)[C@H](N)CO | -0.549
COc1cc(CC(=O)O)ccc1O | 12.4
CCCC[C@@]1(C2CCCC2)Cc2cc(OCC(=O)O)c(Cl)c(Cl)c2C1=O | -7.79
Cc1nc2n(c(=O)c1CCN1CCC(c3noc4cc(F)ccc34)CC1)CCCC2O (stereo not given) | -0.241
COc1ccc(NC(=O)c2ccc(-c3ccc(-c4noc(C)n4)cc3C)cc2)cc1N1CCN(C)CC1 | 3.22
O=c1oc(Cl)c(Cl)c2ccccc12 | 12.2
NC(N)=[N+]1CCc2ccccc2C1 | 1.87
COC(=O)[C@H](NC(=O)c1cc(-c2ccccc2)nc2ccccc12)c1ccccc1 | -6.43
COc1ccc(C(=O)NCc2cccnc2)cc1C(=O)NCc1cccnc1 | 1.83
Nc1ncnc2c1nc(Br)n2C1OC2COP(=O)(O)O[C@@H]2C1O (stereo not given in full) | 1.16
CCCn1c(=O)c2c(ncn2C)n(CCC)c1=O | -2.9

SMILES | activity change, negative = inhibition [%]
Nn1nnc2ccccc21 | -3.89
CNCCc1cnc(CCC(c2ccccc2)c2ccccc2)[nH]1 | -0.191
NCCS(=O)O | 1.28
COCc1nc2c([nH]1)c(=O)n(C)c(=O)n2CC(C)C | -0.613
CC(C)(C)c1cc(/C=C(\C#N)C(N)=S)cc(C(C)(C)C)c1O | 15.1
O=C(c1ccc2c(c1)OCCO2)N1CCCCC1 | 16.9
Cc1cc2c(cc1Cl)N(C(=O)Nc1ccnc3ccccc13)CC2 | -2.52
N[C@@H](CCCC(=O)O)C(=O)O | 1.2
CC1CCN=C(N)S1 (stereo not given) | -3.21
CO/N=C(\C(=O)N[C@@H]1C(=O)N2C(C(=O)O)=C(CSc3nc(=O)c(O)nn3C)CSC12)c1csc(N)n1 (stereo not given in full) | 14.8
NC/C=C\C(=O)O | 10.7
NC1CCN(O)C1=O (stereo not given) | -6.67
NC(N)=NC(N)=Nc1cccc(Cl)c1 | -4.2
C[N+](C)(C)CC=O | -1.21
COC(=O)C1=C(C)NC(C)=C([N+](=O)[O-])C1c1ccccc1C(F)(F)F (stereo not given) | -1.45
N#C/C(=C\c1ccc(O)c(O)c1)C(=O)NCCCNC(=O)/C(C#N)=C/c1ccc(O)c(O)c1 | -2.56
N[C@H]1CONC1=O | -0.712
Cc1ccc([N+](=O)[O-])cc1S(=O)(=O)N(C)C | 19
Oc1cc(O)c2c(c1)O[C@H](c1ccc(O)c(O)c1)[C@@H](O)C2 | 11.5
CC(=O)N[C@@H](Cc1c[nH]c2ccccc12)C(=O)OCc1cc(C(F)(F)F)cc(C(F)(F)F)c1 | -5.43
